# In publication PMC5540273 (PLoS ONE, 2017):
# Read-outs that look alike come from different tables or passages of the source.
# Experiments:
# CDKL5 = settings: concentration: 1 μM, replicates: in singlicate; n = 1
# CHEK1 = settings: concentration: 1 μM, replicates: in singlicate; n = 1
# CHEK2 = settings: concentration: 1 μM, replicates: in singlicate; n = 1
# CIT = settings: concentration: 1 μM, replicates: in singlicate; n = 1
# CLK1 = settings: concentration: 1 μM, replicates: in singlicate; n = 1
# CLK2 = settings: concentration: 1 μM, replicates: in singlicate; n = 1
# CLK3 = settings: concentration: 1 μM, replicates: in singlicate; n = 1
# CLK4 = settings: concentration: 1 μM, replicates: in singlicate; n = 1
# CSF1R-autoinhibited = settings: concentration: 1 μM, replicates: in singlicate; n = 1
# CSF1R = settings: concentration: 1 μM, replicates: in singlicate; n = 1
# CSK = settings: concentration: 1 μM, replicates: in singlicate; n = 1
# CSNK1A1L = settings: concentration: 1 μM, replicates: in singlicate; n = 1
# CSNK1A1 = settings: concentration: 1 μM, replicates: in singlicate; n = 1
# CSNK1D = settings: concentration: 1 μM, replicates: in singlicate; n = 1
# CSNK1E = settings: concentration: 1 μM, replicates: in singlicate; n = 1
# CSNK1G1 = settings: concentration: 1 μM, replicates: in singlicate; n = 1
# CSNK1G2 = settings: concentration: 1 μM, replicates: in singlicate; n = 1
# CSNK1G3 = settings: concentration: 1 μM, replicates: in singlicate; n = 1
# CSNK2A1 = settings: n = 1
# CSNK2A2 = settings: n = 1
# [1] = concentration: 1 μM, replicates: in singlicate
# 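Note: KINOMEscan kinase panel screen.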
compound,measurement,setting,value
Cc1nccc(-c2c(-c3ccc(F)cc3)ncn2CCCN2CCOCC2)n1.Cl [SB-282975],%Inh,CDKL5,0%
same,%Inh,CHEK1,7%
same,%Inh,CHEK2,14%
same,%Inh,CIT,21%
same,%Inh,CLK1,21%
same,%Inh,CLK2,5%
same,%Inh,CLK3,18%
same,%Inh,CLK4,0%
same,%Inh,CSF1R-autoinhibited,0%
same,%Inh,CSF1R,0%
same,%Inh,CSK,0%
same,%Inh,CSNK1A1L,21%
same,%Inh,CSNK1A1,51%
same,%Inh,CSNK1D,95.6%
same,%Inh,CSNK1E,88%
same,%Inh,CSNK1G1,4%
same,%Inh,CSNK1G2,6%
same,%Inh,CSNK1G3,2%
same,%Inh,CSNK2A1; [1],1%
same,%Inh,CSNK2A2; [1],9%
Fc1ccc(-c2nc[nH]c2-c2ccncc2)cc1 [SB-217360],%Inh,CDKL5,2%
same,%Inh,CHEK1,0%
same,%Inh,CHEK2,16%
same,%Inh,CIT,93.7%
same,%Inh,CLK1,5%
same,%Inh,CLK2,10%
same,%Inh,CLK3,10%
same,%Inh,CLK4,0%
same,%Inh,CSF1R-autoinhibited,0%
same,%Inh,CSF1R,0%
same,%Inh,CSK,6%
same,%Inh,CSNK1A1L,24%
same,%Inh,CSNK1A1,93.3%
same,%Inh,CSNK1D,91.9%
same,%Inh,CSNK1E,97.7%
same,%Inh,CSNK1G1,5%
same,%Inh,CSNK1G2,0%
same,%Inh,CSNK1G3,5%
same,%Inh,CSNK2A1; [1],0%
same,%Inh,CSNK2A2; [1],0%
COc1ccc(Nc2nccc(N3CCC(NC(=O)C(C)c4ccc(Cl)cc4)C3)n2)cc1 (stereo not shown) [GSK1379735],%Inh,CDKL5,9%
same,%Inh,CHEK1,26%
same,%Inh,CHEK2,0%
same,%Inh,CIT,26%
same,%Inh,CLK1,16%
same,%Inh,CLK2,13%
same,%Inh,CLK3,0%
same,%Inh,CLK4,8%
same,%Inh,CSF1R-autoinhibited,8%
same,%Inh,CSF1R,27%
same,%Inh,CSK,0%
same,%Inh,CSNK1A1L,1%
same,%Inh,CSNK1A1,10%
same,%Inh,CSNK1D,0%
same,%Inh,CSNK1E,11%
same,%Inh,CSNK1G1,0%
same,%Inh,CSNK1G2,0%
same,%Inh,CSNK1G3,23%
same,%Inh,CSNK2A1; [1],12%
same,%Inh,CSNK2A2; [1],14%
COc1ccc(CSc2nnc(-c3ccc4nccn4c3)o2)cc1C(F)(F)F,%Inh,CDKL5,16%
same,%Inh,CHEK1,23%
same,%Inh,CHEK2,17%
same,%Inh,CIT,14%
same,%Inh,CLK1,97.1%
same,%Inh,CLK2,91.9%
same,%Inh,CLK3,12%
same,%Inh,CLK4,90.3%
same,%Inh,CSF1R-autoinhibited,6%
same,%Inh,CSF1R,17%
same,%Inh,CSK,0%
same,%Inh,CSNK1A1L,0%
same,%Inh,CSNK1A1,18%
same,%Inh,CSNK1D,0%
same,%Inh,CSNK1E,0%
same,%Inh,CSNK1G1,15%
same,%Inh,CSNK1G2,0%
same,%Inh,CSNK1G3,0%
same,%Inh,CSNK2A1; [1],0%
same,%Inh,CSNK2A2; [1],21%
Cc1ccc(NC(=O)c2ccc(Cl)cc2)cc1-c1ccc(C(=O)Nc2ccncc2)cc1 [GSK1398467],%Inh,CDKL5,0%
same,%Inh,CHEK1,16%
same,%Inh,CHEK2,0%
same,%Inh,CIT,69%
same,%Inh,CLK1,3%
same,%Inh,CLK2,100%
same,%Inh,CLK3,0%
same,%Inh,CLK4,15%
same,%Inh,CSF1R-autoinhibited,0%
same,%Inh,CSF1R,97.1%
same,%Inh,CSK,0%
same,%Inh,CSNK1A1L,14%
same,%Inh,CSNK1A1,0%
same,%Inh,CSNK1D,18%
same,%Inh,CSNK1E,11%
same,%Inh,CSNK1G1,8%
same,%Inh,CSNK1G2,9%
same,%Inh,CSNK1G3,22%
same,%Inh,CSNK2A1; [1],0%
same,%Inh,CSNK2A2; [1],0%
COc1nccc(-c2c(-c3ccc(F)cc3)ncn2CCCN2CCOCC2)n1 [SB-282852],%Inh,CDKL5,0%
same,%Inh,CHEK1,0%
same,%Inh,CHEK2,0%
same,%Inh,CIT,17%
same,%Inh,CLK1,73%
same,%Inh,CLK2,0%
same,%Inh,CLK3,0%
same,%Inh,CLK4,5%
same,%Inh,CSF1R-autoinhibited,41%
same,%Inh,CSF1R,0%
same,%Inh,CSK,0%
same,%Inh,CSNK1A1L,45%
same,%Inh,CSNK1A1,44%
same,%Inh,CSNK1D,31%
same,%Inh,CSNK1E,29%
same,%Inh,CSNK1G1,0%
same,%Inh,CSNK1G2,0%
same,%Inh,CSNK1G3,53%
same,%Inh,CSNK2A1; [1],0%
same,%Inh,CSNK2A2; [1],9%
CS(=O)(=O)Cc1ccc(Nc2nccc(-c3c(-c4cccc(NC(=O)C5CCCCC5)c4)nn4ncccc34)n2)cc1 [GSK350559],%Inh,CDKL5,33%
same,%Inh,CHEK1,12%
same,%Inh,CHEK2,0%
same,%Inh,CIT,10%
same,%Inh,CLK1,10%
same,%Inh,CLK2,10%
same,%Inh,CLK3,24%
same,%Inh,CLK4,0%
same,%Inh,CSF1R-autoinhibited,35%
same,%Inh,CSF1R,79%
same,%Inh,CSK,10%
same,%Inh,CSNK1A1L,0%
same,%Inh,CSNK1A1,7%
same,%Inh,CSNK1D,0%
same,%Inh,CSNK1E,20%
same,%Inh,CSNK1G1,2%
same,%Inh,CSNK1G2,5%
same,%Inh,CSNK1G3,4%
same,%Inh,CSNK2A1; 1 µM,17%
same,%Inh,CSNK2A2; 1 µM,1%
COC(=O)c1cccc(NC(=O)NC2CCN(c3ccnc(Nc4ccc(OC)cc4)n3)C2)c1 (stereo not shown) [GSK1379746],%Inh,CDKL5,0%
same,%Inh,CHEK1,0%
same,%Inh,CHEK2,0%
same,%Inh,CIT,0%
same,%Inh,CLK1,21%
same,%Inh,CLK2,100%
same,%Inh,CLK3,0%
same,%Inh,CLK4,24%
same,%Inh,CSF1R-autoinhibited,28%
same,%Inh,CSF1R,0%
same,%Inh,CSK,0%
same,%Inh,CSNK1A1L,0%
same,%Inh,CSNK1A1,0%
same,%Inh,CSNK1D,21%
same,%Inh,CSNK1E,35%
same,%Inh,CSNK1G1,0%
same,%Inh,CSNK1G2,0%
same,%Inh,CSNK1G3,26%
same,%Inh,CSNK2A1; [1],0%
same,%Inh,CSNK2A2; [1],0%
